Reference: PubChem BioAssay AID1851 (National Center for Advancing Translational Sciences (NCATS), 2009)
“And” between values parts separate entries of the source, which are not always exact repeats. Identical values can stand only once. About 5,100 (32%) of roughly 16,000 compounds were called active. Another 25% or so got no clear call; they are omitted. Calls come from the whole dose curve; as a rule, active = well fitted curve in the direction sought with a large enough effect; inconclusive = small, poorly fitted or top-dose-only effect, or effect the other way; inactive = no such curve, though single readings can be large or run the other way. This is one part of the list.

The compounds below were run against Cytochrome P450 3A4 (Homo sapiens) (UniProt P08684) (assay: Cytochrome panel assay with activity outcomes). Conditions: recombinant CYP, pro-luciferin dealkylation, luminescence, p450-cyp3a4; series mostly up to 57.1 µM.
% is set by controls: 0 for no effect and ±100 for the full control effect.

Cytochrome P450 3A4 (Homo sapiens), sequence (P08684 whole entry, looked up): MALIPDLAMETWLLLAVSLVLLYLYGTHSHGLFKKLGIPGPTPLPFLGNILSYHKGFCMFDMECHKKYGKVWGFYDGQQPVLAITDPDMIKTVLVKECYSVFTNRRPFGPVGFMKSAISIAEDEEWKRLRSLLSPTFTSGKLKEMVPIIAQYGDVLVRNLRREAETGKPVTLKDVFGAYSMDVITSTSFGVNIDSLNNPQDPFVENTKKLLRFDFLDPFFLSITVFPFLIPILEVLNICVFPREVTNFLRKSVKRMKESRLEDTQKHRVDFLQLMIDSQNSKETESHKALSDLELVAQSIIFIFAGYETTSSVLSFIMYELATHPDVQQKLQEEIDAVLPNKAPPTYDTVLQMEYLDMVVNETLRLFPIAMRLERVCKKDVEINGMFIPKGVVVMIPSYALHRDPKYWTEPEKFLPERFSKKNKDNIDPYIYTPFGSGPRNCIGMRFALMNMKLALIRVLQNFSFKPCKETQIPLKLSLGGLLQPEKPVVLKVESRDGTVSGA

activity, negative = inhibition, inactive:
COCCCNC(=O)C1CCC(=O)N1Cc1ccccc1Cl (stereo unspecified) -20.1% [at 11.4 µM]
NS(=O)(=O)c1nc(S(=O)(=O)O)c2[nH]cnc2n1 -3.98% [at 11.4 µM]
C/C(CC(=O)Nc1cc(C)ccn1)=N\NC(=O)COc1cccc(C)c1 -15.1% [at 2.29 µM]
c1ccc(CCc2cccnc2)nc1 -27.8% [at 11.4 µM]
C[C@@]12CC(=O)[C@@H]3[C@@H](CCC4=CC(=O)CC[C@]43C)[C@@H]1CC=C2CC(=O)O -10.5% [at 11.4 µM]
O=C(SCc1cccc2ccccc12)c1ccc(Cl)cc1 -17.6% [at 11.4 µM]
COc1cc(C)ccc1OCCOc1cc(C)ccc1Cl 5.86% [at 2.29 µM]
COC(=O)c1cc(Br)c(=O)n(CCN2CCCC2)c1 8.19% [at 2.29 µM]
O=P(O)(CCP(=O)(O)c1ccccc1)c1ccccc1 -3.78% [at 11.4 µM]
NC1=N[C@H](c2ccc(Cl)cc2)N(c2ccc(S(=O)(=O)Nc3ncccn3)cc2)C(N)=N1 6.25% [at 11.4 µM]
C/C(=N\NC(N)=S)c1ccc[nH]1 -6.66% [at 11.4 µM]
CN1CCc2nc(N)nc(-c3nc(N)nc4c3CN(C)CC4)c2C1 3.49% [at 11.4 µM]
O=C1C[C@@H](O)[C@@H](O)[C@H]2[C@@H]3C(=O)N(C[C@@H]4CCCO4)C(=O)[C@@H]3CC[C@H]12 9.5% [at 11.4 µM] and -5.79% [at 11.4 µM]
CNNCc1ccc(C(=O)NC(C)C)cc1 -12.2% [at 25.6 µM]
CCCCN1C(=O)NC(NC(=O)c2ccco2)(C(F)(F)F)C1=O (stereo unspecified) 2.31% [at 2.29 µM]
CC1=CC(C)(C)N(C)C(=O)N1c1ccc(Cl)cc1 -0.338% [at 2.29 µM]
Nc1nc2c(c(=O)[nH]1)N[C@H](CCNc1ccc(C(=O)O)cc1)CN2 -0.744% [at 11.4 µM]
COc1ccc(NC(=O)COC(=O)Cn2c(C)nc3ccccc32)cc1OC 8.93% [at 2.29 µM]
COc1ccc(/C=N/NC(=O)c2sccc2OCc2ccc(F)cc2)cc1OC -9.08% [at 2.29 µM]
O=C(O)CCNc1ncnc2nc[nH]c12 -0.12% [at 11.4 µM]
CCN(CC)C(=O)N1CCN(C)CC1 -0.999% [at 25.6 µM]
N[C@@](CC(=O)O)(Cc1ccccc1)C(=O)O -4.69% [at 11.4 µM]
CCCc1nc2ccccc2c(C(=O)OCC(=O)Nc2cccc(S(=O)(=O)N3CCOCC3)c2)c1CC -27.2% [at 2.29 µM]

AC50, inactive:
OCCNc1nc(NCCC2=CCCCC2)nc(N2CCOCC2)n1
CCn1c(-c2ccoc2C)n[nH]c1=S
CC1CCCN(C/C=C/c2ccccc2[N+](=O)[O-])C1 (stereo unspecified)
C[C@](N)(COP(=O)(O)O)C(=O)O
Cn1cccc1C(=O)N1CCC2(CC1)CN(c1ccncc1)C2
O=C(Nc1ccccc1Cl)c1ccn[nH]1
Cn1c(=O)[nH]c(=O)c2c1nc(NCCCO)n2CCCc1ccccc1
CC(=O)Nc1nnc(SCc2ccc(F)cc2)s1
COc1ccc(NC2=NC(=S)N(c3ccc(C)cc3)C23CCCCC3)cc1
CCSc1nc2c(c(=O)[nH]1)C(c1ccccn1)C1=C(CC(C)(C)CC1=O)N2 (stereo unspecified)
Nc1ncnc2c1ncn2[C@@H]1CCCO1
COC(=O)N1CCC2(CCN(Cc3cc(C(F)(F)F)cc(C(F)(F)F)c3)CC2)CC1
CCCN[C@@H](C)C(=O)Nc1ccccc1C
CCC(=O)OCC(=O)[C@@]1(OC(=O)CC)[C@H](C)C[C@@H]2[C@H]3CCC4=CC(=O)C=C[C@]4(C)[C@]3(Cl)[C@@H](O)C[C@@]21C
Cc1nnc(SCC(=O)Nc2nccs2)[nH]c1=O
CCc1c(C)c(C#N)c2nc3ccccc3n2c1N1CCN(c2cc(C)ccn2)CC1
CCC(C)n1c(NC(=O)c2ccccc2)c(C#N)c2nc3ccccc3nc21 (stereo unspecified)
Cn1cccc1C(=O)N1CCC2(CCCN(c3ncccn3)C2)CC1
N#Cc1cccc(-c2cc(NCc3ccccc3)ncn2)c1
CCCC(O)(CCC)C(=O)NN1CCCCC1
O=C(/C=C\c1ccc(O)c(O)c1)O[C@@H](Cc1ccc(O)c(O)c1)C(=O)O
CC(C)Cc1ccc([C@H](C)C(=O)O)cc1
CC1(C)CCC(C)(C)c2cc(C(=O)Nc3ccc(C(=O)O)cc3)ccc21
CCN1CCC[C@H]1CNC(=O)c1cc(S(N)(=O)=O)ccc1OC
Cc1ccnc(NS(=O)(=O)c2ccc(N)cc2)n1
O=C(Nn1cnc2ccccc2c1=O)c1ccc(F)cc1Cl
O=c1c(-c2cccs2)nc2cnc(Oc3ccccc3)nc2n1C1CC1
COc1cccc(Cn2c(=O)c(-c3cc(F)cc(F)c3)nc3cnc(N(C)C)nc32)c1
CCn1ccc(C(=O)NC2=C(C#N)CCC2)n1

AC50, active:
COc1ccc(C(=O)N2CCC3(CCN(Cc4ccncc4)CC3)CC2)cc1 15.8 µM
N#Cc1ccccc1-c1ccc2ncnc(NCCN3CCOCC3)c2c1 10 µM
O=C(c1csnn1)N1CCC2(CCCN(c3ccc(-c4ccccc4)cc3)C2)CC1 7.94 µM
CC1=NN(c2ccc(C)cc2C)C(=O)C1C(c1ccccc1)C1C(=O)N(c2ccc(C)cc2C)N=C1C (stereo unspecified) 11.2 µM
O=C1CCCN1c1ccc(S(=O)(=O)Oc2cccc(Cl)c2)cc1[N+](=O)[O-] 12.6 µM
CCCNC(=O)CC(NS(=O)(=O)c1ccc(Cl)cc1)c1ccco1 (stereo unspecified) 22.4 µM
Cc1cc(C)c2cc(CN(Cc3nnnn3Cc3ccc(F)cc3)C3CCCC3)c(=O)[nH]c2c1 10 µM
COCCn1c(=O)c(-c2ccccc2)nc2cnc(Oc3ccc(OC)cc3)nc21 1 µM
COc1ccc(C)cc1NC(=O)CSc1nnc(-c2ccc(OC)c(OC)c2)n1N 7.94 µM
CCn1c(CC(=O)Nc2ccc(C)cc2)nnc1SCC(=O)NCCc1ccccc1 10 µM
CCOC(=O)C1(S(=O)(=O)c2ccc(Cl)cc2)CCN(Cc2ccc(Cl)cc2)CC1 7.08 µM
COCCn1c(=O)c(CCc2ccccc2)nc2cnc(N(C)C)nc21 15.8 µM
Cc1cccc(NS(=O)(=O)c2c(C)n[nH]c2C)c1 25.1 µM
O=C(C1CCN(S(=O)(=O)c2cccc3cccnc23)CC1)N1CCN(c2ccccn2)CC1 3.55 µM
COc1ccc(-n2c(=O)c(-c3cn(C)c4ccccc34)nc3cnc(OC)nc32)cc1 1.58 µM
Cc1cc(C=O)c(C)n1-c1ccc(NC2CCCC2)c([N+](=O)[O-])c1 4.47 µM
Fc1cc(Br)ccc1NC(=S)NCCc1ccccc1 15.8 µM
C=C1C(=O)C=C2CN(C(=O)c3ccccc3)[C@@](Cc3ccc(OC)cc3)(C(=O)OC)[C@@H]12 1.58 µM
CC(O)(CS(=O)(=O)Cc1ccccc1Cl)C(=O)Nc1cccc(C(F)(F)F)c1 (stereo unspecified) 2.51 µM
Cc1ccc(COc2ccc(Br)cc2/C=N/O)cc1 7.94 µM
O=C(Cn1nc(C(F)F)cc1C(F)F)N/N=C/c1ccc2c(c1)OCO2 5.01 µM
COc1ccccc1CC(=O)O/N=C(\N)Cc1cccc2ccccc12 15.8 µM
O=C(CCCC(=O)OCC(=O)c1ccc(Cl)cc1Cl)Nc1cc(C(F)(F)F)ccc1Cl 22.4 µM
CN1CCN(c2ncc3nc(-c4cn(C)c5ccccc45)c(=O)n(CCc4ccccc4)c3n2)CC1 15.8 µM
O=C1NC(=O)C(c2ccccc2[N+](=O)[O-])=C1Nc1ccc(O)c(Cl)c1 20 µM
S=C(NCCSCc1ccc(Cl)cc1Cl)Nc1ccccc1 7.94 µM
Cc1ccc(CC(=O)N2CCN(c3cccc(C(F)(F)F)c3)CC2)cc1 3.98 µM
CCCc1nnc(SCC(=O)N2CCCCC2C)n1CC1CCCO1 (stereo unspecified) 12.6 µM
COc1cc(C2C(C(=O)OCCC#N)=C(C)NC3=C2S(=O)(=O)c2ccccc23)cc(OC)c1OC (stereo unspecified) 5.01 µM
O=C(N/N=C1/C[C@@H](O)[C@@H](O)[C@@H]2[C@@H]3C(=O)N(Cc4ccc5c(c4)OCO5)C(=O)[C@H]3CC[C@@H]12)OCc1ccccc1 1.26 µM
Fc1ccc(Nc2ncncc2-c2ccoc2)cc1 0.501 µM
C=C(C)c1cccc(C(C)(C)NC(=O)Nc2cc(C)ccc2OC)c1 10 µM
C#CCOC(=O)NC(/C=C/CCCC)c1ccccc1 (stereo unspecified) 12.6 µM
CN(C)c1ccc(-c2cncnc2NCc2cccs2)cc1 0.794 µM
Cn1c(-c2ccc(Br)cc2)cnc1NCc1cccnc1 3.98 µM
COc1ccc(C(=O)Nc2ccc(Cl)cc2C(=O)NCCN2CCOCC2)cc1 14.1 µM
CCC/C=C(\CCC)C(NC(=O)C(C)(C)C)c1ccc(C(=O)OC)cc1 (stereo unspecified) 10 µM
CCOC(=O)c1c(NC(=O)/C=C/c2ccc3c(c2)OCO3)sc(C)c1CC 5.01 µM
CCn1c(SCc2cccc(C)c2)nnc1-c1ccc(C)cc1 8.91 µM
Cc1ccc(S(=O)(=O)N2CCN(C(=O)C3COc4ccccc4O3)CC2)cc1C (stereo unspecified) 11.2 µM
CC(C)(C)C(=O)N1CCc2cc(-c3csc(N)n3)ccc21 8.91 µM
CCc1cc2cc(C)c(C)cc2nc1SCC(=O)NNC(=O)c1ccco1 8.91 µM
CCn1c(SCC(=O)NC2CCCCC2)nc2c(c1=O)SC(C)C2 (stereo unspecified) 15.8 µM
Cc1ccccc1-c1ccc2ncnc(NCc3cccs3)c2c1 3.98 µM
